Screening data: PubChem, Broad Institute
Not all results are given here.
aSyn 5UTR act = Activators working through SNCA 5'UTR binding (MLPCN); alpha-synuclein 5'UTR reporter, activators screen; activity score, % (tested at 7.5 µM), hits read low; actives 7.1% (n = 300,000); in the data active = activity score below about -60%
The depositor's hits bear a star.

SMILES | aSyn 5UTR act
CCOC(=O)N1CCN(C(=O)c2ccc3oc(CCCc4ccccc4)nc3c2)CC1 | -150*
COc1cccc(NC(=O)CSc2nnc(-c3ccc(C)cc3)o2)c1 | -114*
COc1cc(OC)cc(C(=O)Nc2cccc(-c3ccc(N4CCOCC4)nn3)c2)c1 | -85*
Fc1ccccc1NC(=S)Nc1ccc(Br)cc1 | -74*
Cc1cc(C(=O)COC(=O)c2ccccc2O)c(C)n1Cc1cccs1 | 93
O=C(Nc1ccc(Cl)c([N+](=O)[O-])c1)c1ccco1 | -67*
O=C(Nc1nnc(C2CC2)o1)c1ccc(S(=O)(=O)N2CCCc3ccccc32)cc1 | 63
CSc1ccc(/C=N/Nc2ccc(Cl)c(C(=O)O)c2)cc1 | -134*
Cc1ccc(N=Nc2ccc(N)cc2C)c(S(N)(=O)=O)c1 | -80*
CCc1ccc2c(c1)C1(NN=C(c3cccc4ccccc34)S1)C(=O)N2 (stereo not given) | 76
O=C(Nc1nc(-c2cc(Cl)sc2Cl)cs1)c1ccccc1 | -85*
COc1ccc(N/C=C2\CCc3ccccc3C2=O)cc1 | 94
C=CCN(C(=O)CN1CCCCC1)c1nc(-c2ccccc2)cs1 | -110*
Cc1ccnc(Nc2nc(-c3sc(C)nc3C)cs2)c1 | -161*
CC(C)(C)OC(=O)N/N=C\c1ccc(OC(=O)c2cccs2)cc1 | -91*
CC1CCc2c(sc3ncn(CCO)c(=O)c23)C1 (stereo not given) | -116*
Cc1ccc(/C=C(\C#N)c2nc3ccccc3[nH]2)s1 | -229*
O=C(CSc1ncnc2ccccc12)c1cccs1 | -137*
O=C(NNC(=O)c1cccs1)c1ccc(Br)cc1 | -78*
COc1ccc2nc(N3CCCC3)c(C#N)cc2c1 | -105*
Cc1cccc(NC(=O)c2sc3nc(N)c(C#N)cc3c2N)c1 | -156*
COc1ccc(N2CCN(C(=O)c3ccc4nc(N5CCCCC5)sc4c3)CC2)cc1 | -192*
NC(=O)CN1C(=O)C(O)(CC(=O)/C=C\c2ccc3c(c2)OCO3)c2ccccc21 (stereo not given) | -70*
COCCn1cnnc1SCC(=O)Nc1ccccc1C(=O)Nc1ccc2c(c1)OCO2 | -70*
Cc1cccc2c(N=Nc3ccccc3)c(O)[nH]c12 | -112*
SMILES | aSyn 5UTR act
CC(C)CCn1nc(C(=O)Nc2nc3c(s2)CCCC3)c2ccccc2c1=O | 68
O=C(c1ccc(COc2ccccc2[N+](=O)[O-])o1)N1CCCCCC1 | -80*
CN(C)/N=C/C=C1\CC/C(=C\c2ccc(Br)cc2)C1=O | -84*
Cc1cc(C)c2c(CCl)cc(=O)oc2c1 | 91
O=C(CSc1ncccc1-c1nc2ccccc2[nH]1)N1CCc2ccccc21 | -117*
Cc1ccc(O)c(NC(=O)c2cc(-c3ccccc3)on2)c1 | -254*
C/C(=C\c1ccccc1)C(=O)Nc1nccs1 | -121*
CS(=O)(=O)c1ccc2sc(NC(=O)c3cc4ccccc4o3)nc2c1 | -96*
Cc1ccc2oc(-c3ccco3)cc(=O)c2c1 | -171*
CCc1ccccc1NC(=O)c1ccc(-n2c(C)ccc2C)cc1 | -98*
Clc1ccc(-n2nnc(-c3nccs3)n2)cc1Cl | -92*
O=C(NC1CCCC1)c1cc(-c2ccccc2O)on1 | -77*
O=C(Nc1nc2ccccc2s1)c1cccc(S(=O)(=O)N2CCc3ccccc32)c1 | -64*
C=CCSc1nnc2c(n1)[nH]c1c(C)cccc12 | -158*
CCCc1cc(=O)[nH]c(-n2[nH]c3c(c2=O)CCCC3)n1 | 56
c1ccc(Cn2c(-c3cncs3)nc3ccccc32)cc1 | -92*
Cn1c(/C=C/c2cccc(Br)c2)nc2ccccc2c1=O | -178*
N#Cc1nc(-c2cccc3ccccc23)oc1N1CCCCC1 | -155*
CS(=O)(=O)n1nc(-c2ccc(Cl)cc2)nc1SCc1ccccc1 | -112*
COc1ccc(C(=O)COc2ccccc2C#N)cc1 | -127*
O=C(N/N=C\c1ccc(Oc2ccccc2)cc1)c1csnn1 | -96*
N#Cc1ccc(C(=O)NC2=NCCS2)cc1 | -141*
O=C(Nc1nnc(Cc2ccccc2)s1)c1cccs1 | -128*
Cc1ccc(NC(=O)c2cc3nc(C)cc(C)n3n2)cc1 | -82*
CCn1c(Cn2nnc(-c3ccccc3)n2)nnc1SCC(=O)Nc1ccc(C(C)=O)cc1 | -92*
SMILES | aSyn 5UTR act
COc1ccc(C(=O)/C=C2\Sc3ccccc3N2C)cc1 | -179*
CCCOc1ncnc2c1[nH]c1ccccc12 | -142*
COc1ccccc1NS(=O)(=O)c1cccc(C(=O)NC2CCN(Cc3ccccc3)CC2)c1 | 83
Cc1ccc(OCC(=O)N2CCCCC2)c(Br)c1 | -125*
Cc1[nH]n(-c2ccccc2)c(=O)c1N=Nc1ccc2c(c1)OCCO2 | -220*
Cc1nc2cc3ccccc3cc2c(=O)[nH]1 | -112*
O=C(/C=C\c1ccco1)Nc1nc(-c2ccccc2)cs1 | -121*
O=C1C(Cl)=C(Nc2ccc3cn[nH]c3c2)C(=O)c2ccccc21 | 100
CCC(C)(C)C(=O)Nc1nnc(CCc2ccccc2)s1 | -141*
Cc1ccc(/C(N)=N/OC(=O)c2cccs2)cc1 | -124*
COc1ccc(C(=O)Nc2cc(-c3ccc(C)cc3)no2)cc1 | -65*
COc1cccc(-c2cc(=O)c3cc(NC(=O)c4ccc(N(C)C)cc4)ccc3[nH]2)c1 | 115
